# Out of some 68,000 compounds screened, about 2,700 (4%) showed an effect of 50% or more. Many of the other results were omitted from the sample, so strong results are more common in it than they were.
# Test system: Plasmodium berghei
# Test: Screen against P. berghei liver stage (PbLuc), transformed with Luciferase, at 2uM
# Assay type: functional, HepG2
# Conditions: tested at 2 uM
row,Compound,INHIBITION [%]
1,CCC(CC)c1cc(CNC(=O)N2CCC(CO)CC2)on1,-11.8
2,CC(C)CC(O)C1CCN(C(=O)c2coc(CN3CCOCC3)c2)CC1 (stereo unspecified),13.19
3,CN1CCN(C2COC3(CCN(Cc4ccsc4)CC3)C2)CC1 (stereo unspecified),-0.38
4,CC(=O)N1CCCN(CCn2nc3ccccn3c2=O)CC1,52.66
5,Cc1ncc(CN(Cc2ccccn2)Cc2ccccc2Cl)n1C,-6.19
6,N#Cc1cc(F)c(N2CCC(NS(=O)(=O)c3cccs3)CC2)c(F)c1,24.17
7,CCN(Cc1ccc2c(c1)OCO2)S(=O)(=O)N(C)C(C)C,41.99
8,COc1ccc(Cl)cc1CN(C)CC(=O)Nc1ccnn1C(C)C1CC1 (stereo unspecified),-13.72
9,NC(=O)CN1CCCC1c1ccccc1Br (stereo unspecified),-43.18
10,CN(Cc1cccc(F)c1)C(=O)CN1CCOC(Cn2cccn2)C1 (stereo unspecified),20.28
11,COCCOc1ncccc1C(=O)N1CCCCC1c1nccs1 (stereo unspecified),-10.05
12,C=C/C=c1\c(=C/C)oc2c(NCc3ccccc3)nc(C)nc12,51.36
13,O=C1Nc2ccccc2CNC12CCN(CC1CCCC1)CC2,-7.08
14,Cc1cccc(C(=O)N2C[C@@H](C)[C@@]3(CCN(c4ccsc4)C3=O)C2)n1,15.44
15,O=C(C1CCCCO1)N1CCc2ncnc(NCc3ccon3)c2CC1 (stereo unspecified),59.58
16,Cc1cc(C)n(CCC2CC(=O)Nc3cc(O)c(C)cc32)n1 (stereo unspecified),-32.52
17,Cc1nc(-c2cc(C(=O)O)co2)cs1,9.95
18,CCN(Cc1ccco1)C(=O)NCc1nnc2n1CCC2,11.78
19,CCCN(CCO)C(=O)C1CCC(=O)N(CCc2ccc(Cl)cc2)C1 (stereo unspecified),-16.93
20,Cc1cn(CC(=O)NC2CCC(C(=O)O)CC2)c2ccccc12 (stereo unspecified),0.13
21,CCC(C)N(Cc1ccsc1)C(=O)c1ccc2[nH]nnc2c1 (stereo unspecified),38.24
22,CCc1n[nH]c(C(=O)NCCn2nccc2C)c1C,20.71

row,Compound,INHIBITION [%]
1,O=C(NCCc1nnc2n1CCCCC2)N1CCC2(CCCC2)CC1,55.36
2,NCC1[C@H]2CN(CCc3ccccc3)C[C@@H]12 (stereo partly specified),-7.41
3,Nc1ncc(CN2C[C@H](C3CC3)[C@@H](N)C2)cn1,64.38
4,Cc1n[nH]c(C2CN(CC(=O)NCCc3ccccc3)CCO2)n1 (stereo unspecified),19.43
5,O=C(CN(C1=NCCCCC1)c1ccc(Cl)cc1)c1ccccc1,-65.06
6,Fc1ccccc1-c1cccc(C2CCCN(C3CCOCC3)C2)n1 (stereo unspecified),25.4
7,NCc1cccc(-c2cccnc2C(=O)NCCCN2CCOCC2)c1,3.63
8,COc1ccc(F)cc1C(=O)N1CCC2(CCC(=O)N(C(C)C)C2)CC1,23.76
9,COc1ccnc(N2CCN(CC(=O)N3CCOCC3)CC2)n1,-2.9
10,O=C(NCc1cnn2cccnc12)C1CC2(CCNCC2)CN1 (stereo unspecified),-1.33
11,COC(CNC(=O)c1ccoc1)c1cccc(Cl)c1 (stereo unspecified),-0.15
12,CC(C)c1nc(CN2CCOC(Cn3cncn3)C2)cs1 (stereo unspecified),11.2
13,CCc1noc(CN(Cc2cccs2)C2CC2)n1,7.85
14,Fc1ccc(-c2n[nH]cc2CNCCn2cccn2)cc1,11.01
15,CCNC(=O)N(C)Cc1ccc(SC)c(OC)c1,-53.99
16,Cc1cnn(CC2CCCCN2C(=O)c2csc(C)n2)c1 (stereo unspecified),53.58
17,CC(C)NC(=O)c1nnn(-c2ccccc2)c1C1CC1,2.31
18,CN(C)Cc1nn(C)c2c1CCN(C(=O)c1cccnc1)C2,47.97
19,CCCc1nc(CNC2(c3nccs3)CCCC2)cs1,58.68
20,CN(C)C(=O)NC1COC2(CCN(Cc3ccccc3)CC2)C1 (stereo unspecified),0.14
21,Cc1noc(CNc2ccc(OC(F)F)cc2OC(F)F)n1,57.23
22,N#CCCN(C(=O)CN1CCCC1c1ccsc1)c1ccccc1F (stereo unspecified),73.05

row,Compound,INHIBITION [%]
1,c1ccc2c(c1)C(NC1CCCC1)CC21CCNCC1 (stereo unspecified),53.81
2,O=C(Nc1cc(F)ccc1OCC1CCCO1)N1CCCC1 (stereo unspecified),-5.1
3,Cc1noc(C)c1-c1cnc(CC2CCN(C(=O)c3cc[nH]n3)C2)cn1 (stereo unspecified),-26.24
4,CCOc1cc(C(=O)NS(=O)(=O)c2cccc(C#N)c2)ccc1OC,64.16
5,CCOC(=O)[C@]12CCCN(Cc3cccs3)C[C@H]1CN(C(C)=O)C2,-12.74
6,CCCOc1ccc(CNC2CCCc3c2cnn3CC)cc1OC (stereo unspecified),33.01
7,CNS(=O)(=O)c1ccc(CNC(=O)C2CN(C)CCO2)cc1 (stereo unspecified),33.49
8,CCN1CCc2c(cccc2NC(=O)CN(C)C2CCSC2)C1 (stereo unspecified),49.21
9,Cc1ccn2ncc(C(=O)N3CCCC(n4cccn4)C3)c2n1 (stereo unspecified),5.52
10,Cc1cc(CN(C)C(=O)NC2CCN(Cc3ccccn3)CC2)no1,-7.82
11,CC(C)c1cccc(-n2cc(O)c(C(=O)O)n2)c1,50.61
12,CCc1ncc(CN2CCN(c3cc(NC4CC4)nc(N)n3)CC2)cn1,-18.65
13,N#Cc1cccc(C(=O)N2CCCC(O)(CO)CC2)c1 (stereo unspecified),16.82
14,CC1(C)COCCN1C(=O)CCc1nc(-c2ccccn2)no1,-4.89
15,CN(C)C(C(=O)N1CCC(N2CCSCC2)CC1)c1ccccc1F (stereo unspecified),4.18
16,Cn1ccnc1CN1C[C@H]2CN(S(=O)(=O)c3ccccc3)CCN2C1=O,15.02
17,CNC(=O)NC(=O)CN1CCc2c(Br)ccc(F)c2C1,-20.8
18,COc1ccc(F)cc1CN(CC(N)=O)C(C)C,-21.69
19,Cc1oc(C(=O)O)cc1S(=O)(=O)Nc1cc(Cl)ccc1F,16.64
20,COc1cc(C(=O)N(Cc2cnn(C)c2)C(C)C)ccc1OC(C)C,-31.57
21,C=C(C)COc1cccc(C(=O)N(CC)Cc2nc(COC)no2)c1,-18.57
22,Cc1ccc(F)cc1C(=O)OCC1CCCN1C(N)=O (stereo unspecified),5.48

row,Compound,INHIBITION [%]
1,COc1cccc(OCC(=O)NS(=O)(=O)c2ccc(Br)s2)c1,-4.22
2,CN(Cc1cc(C2CC2)on1)C(=O)CN1C(=O)OC(C)(C)C1=O,37.41
3,CC(C)N1[C@H](CN2CCCC2)C[C@@H]2CN(C(=O)c3ccoc3)CC[C@@H]21,50.32
4,CC(C)Cc1nc(CCn2cncn2)n(-c2ccc3c(c2)OCCO3)n1,61.14
5,Cc1cccc(C(=O)N2CCCC(c3noc(C)n3)C2)n1 (stereo unspecified),-11.71
6,CN(C)C(=O)[C@@H]1C[C@@H]2CCN(Cc3ccncc3)C[C@@H]2O1,37.6
7,O=C(Cc1ccc2c(c1)OCO2)N1CCCN(c2nccs2)CC1,79.21
8,Cc1cc(C2CCC2)nc(NCC(C)(C)N2CCCC2)n1,7.85
9,CC(C)=CCCC(C)CN1CCC(n2cc(CO)nn2)CC1 (stereo unspecified),55.66
10,CCn1cc(NC(=O)CN2CCC(Oc3ccccc3C)CC2)c(C)n1,45.49
11,CNC(=O)c1cc2c(nc1NCC(C)C)CCN(CC1CC1)CC2,57.85
12,Cc1cc(NC(=O)NCC(O)c2ccc(F)cc2)n(C)n1 (stereo unspecified),50.75
13,CS(=O)(=O)c1nccn1Cc1ccc(OC(F)F)cc1,-35.45
14,c1ccc(C2CCCCN2Cc2nc(-c3cnccn3)no2)nc1 (stereo unspecified),6.92
15,CSc1ncc(CNC(C)c2cnn(-c3ccc(F)cc3F)c2C)cn1 (stereo unspecified),-20.35
16,Cc1nnc2n1CCN(Cc1c(Cl)ccc3cccnc13)C2,5.28
17,COc1cccc(C(=O)N2CCC3(CCC(=O)N(C(C)C)C3)CC2)c1C,63.37
18,Cc1ccc(C)c2c1NC(=O)C2CC(=O)O (stereo unspecified),42.8
19,O=C(CC1CC1)N1C[C@@H]2CN(c3ccccc3)C(=O)[C@@H]2C1,28.2
20,CC(CO)N(C)C(=O)c1cn(-c2ccc(Br)cc2)cn1 (stereo unspecified),-33.03
21,Cc1cc(C)c(C(=O)N2CCCC(O)(CN3CCCC3)C2)cc1C (stereo unspecified),79.79
22,COc1ccc(-c2nc(C(=O)NCC3CCOC3)cs2)cc1OC (stereo unspecified),60.09

row,Compound,INHIBITION [%]
1,O=C1CC(c2ccccc2)C2(CCN(Cc3nccs3)CC2)N1 (stereo unspecified),-4.2
2,Cc1nc(NC(=O)CNC(=O)c2c(F)cccc2Cl)n[nH]1,9.5
3,O=C(c1ccccc1)N1CCC2(CC1)CNc1c(F)cccc12,-27.31
4,NC(=O)c1nc(CN2CCOC(C(F)(F)F)C2)no1 (stereo unspecified),43.91
5,c1cnn(CC2CN(c3ncnc4ccsc34)CCO2)c1 (stereo unspecified),32.39
6,O=C1C(NS(=O)(=O)c2cccc(F)c2)CCN1Cc1ccccc1 (stereo unspecified),54.29
7,Cc1ccc(N2C[C@H]3CCC[C@@H](CN4CCOCC4)[C@H]3C2)nn1,-7.49
8,CCc1nc(CN2CCCC(N(C)CCc3cccs3)C2)no1 (stereo unspecified),-14.04
9,CN(C)C(=O)COC[C@]12COC[C@H]1CN(Cc1ccccc1)C2,42.18
10,CN(CCCNS(=O)(=O)N1CCC2(CC1)OCCO2)c1ccccc1,0.12
11,N#CCCN(CCC#N)C(=O)CN1CCCC1Cc1cccc(F)c1 (stereo unspecified),-43.03
12,COC(=O)c1ccc(/C=C/c2ncc(C(=O)O)s2)cc1,-39.34
13,CN(C)C(=O)CN1CCC(c2c(C(N)=O)sc3ncccc23)C1 (stereo unspecified),-21.9
14,CC(CNC(=O)N1CCC(CO)CC1)Cc1cccs1 (stereo unspecified),21.24
15,CC(C)(C)CN1CCCC(O)(CN2CCc3[nH]ncc3C2)C1=O (stereo unspecified),-92.69
16,CCc1nnc(SC2CCCN(c3cccc(F)c3)C2=O)n1C (stereo unspecified),77.68
17,COCc1nc(C(=O)NS(=O)(=O)c2cc(F)ccc2F)cs1,29.37
18,Cc1cnn(CC(C)NCc2cccnc2)c1 (stereo unspecified),8.13

# — ChEMBL document CHEMBL4513216, “Probing the Open Global Health Chemical Diversity Library for Multistage-Active Starting Points for Next-Generation Antimalarials” (ACS Infect Dis, 2020)
